Of roughly 7,900 targets only a part is listed; those with a hit were picked by preference. About 0.6% of all pairs of compound and target were hits.
Experiments:
Experiment in all cases: log2 fold change, soluble protein after heating vs DMSO (PISA); higher = thermal stabilisation; K562 cells, 10 uM, 30 min; active = over 0.2 and 3.5 SD of the protein, either way, in both replicates (recomputed)
erlotinib = compound: C#Cc1cccc(Nc2ncnc3cc(OCCOC)c(OCCOC)cc23)c1 [erlotinib]
Procedure, shortened: (§1)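 K562 cells at 2×10^6 cells/mL were treated with 10 μM compound for 30 min. Aliquots were heated for 3 min across 48°C-58°C, pooled, and extracted in PBS with 0.5% NP-40 at 4°C; soluble protein was the supernatant after 21,000xg for 90 min. Soluble protein was quantified by TMTpro 16plex LC-MS/MS with channel sums equalised, and reported as log2 fold change in thermal stability against DMSO controls, with values from duplicates.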

[1] = compound: C/C(=N\NC(=O)C1=CC(=CC=C1)S(=O)(=O)N2CCOCC2)/C3=C(C=CC(=C3)Cl)O
Procedure, shortened: as §1

[2] = compound: C1=CC(=C(C=C1Cl)C2=NC3=NC=CN=C3C(=N2)NC4=CC=NC=C4)F
Procedure, shortened: as §1

[3] = compound: C1=CC(=CC=C1C2=NC3=C(N2)C=C(C=C3)C(=O)N)OC4=CC=C(C=C4)Cl
Procedure, shortened: as §1

[4] = compound: C1=CC2=C(C=CC(=C2)/C=C\3/C(=O)NC(=NCC4=CC=CS4)S3)N=C1
Procedure, shortened: as §1

[5] = compound: C1=CC2=NC=CN=C2C=C1/C=C/3\C(=O)NC(=O)S3
Procedure, shortened: as §1

[6] = compound: C1=CC=C(C=C1)C2=NC(=C(N2)C3=CC=NC=C3)C4=CC(=C(C=C4)Cl)O
Procedure, shortened: as §1

[7] = compound: C1=CC=C2C(=C1)C3=NNC4=CC=CC(=C43)C2=O
Procedure, shortened: as §1

[8] = compound: C1CCN(C1)C(=O)NC2=CC=CC(=C2)NC3=NC=C(C(=N3)NCCC4=CN=CN4)Br
Procedure, shortened: as §1

[9] = compound: C1CN(CCC1(CC2=CC=C(C=C2)Cl)N)C3=NC=NC4=C3C=CN4
Procedure, shortened: as §1

Measured: log2 fold change

RUNX1 isoform 8 (UniProt Q01196)
Chain of UniProt Q01196 (Q01196 whole entry, looked up): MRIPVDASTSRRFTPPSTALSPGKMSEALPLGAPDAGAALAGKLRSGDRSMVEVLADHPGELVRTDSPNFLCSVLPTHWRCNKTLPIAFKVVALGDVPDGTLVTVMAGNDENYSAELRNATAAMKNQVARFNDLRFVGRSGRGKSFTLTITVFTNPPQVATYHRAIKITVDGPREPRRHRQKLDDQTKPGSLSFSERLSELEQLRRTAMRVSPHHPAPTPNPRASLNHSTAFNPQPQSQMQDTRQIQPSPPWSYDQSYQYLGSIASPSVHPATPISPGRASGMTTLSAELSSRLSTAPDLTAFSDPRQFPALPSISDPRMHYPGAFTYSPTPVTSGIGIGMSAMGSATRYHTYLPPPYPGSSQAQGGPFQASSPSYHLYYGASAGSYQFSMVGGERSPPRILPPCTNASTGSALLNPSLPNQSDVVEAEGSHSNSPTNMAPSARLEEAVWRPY
inactive: erlotinib 0.122 | [1] 0.081 | [2] -0.03 | [3] 0.048 | [4] -0.001 | [5] 0.032 | [6] 0.131 | [7] -0.033

SCYL3 isoform 2 (UniProt Q8IZE3)
inactive: erlotinib 0.046 | [1] 0.055 | [2] 0.07 | [3] -0.05 | [4] 0.068 | [5] -0.024 | [6] 0.058 | [7] 0.014 | [8] 0.093 | [9] 0.123

RNF187 (UniProt Q5TA31)
inactive: erlotinib 0.095 | [1] -0.05 | [2] -0.061 | [3] -0.028 | [4] 0.101 | [5] -0.028 | [6] -0.067 | [7] 0.008 | [8] 0.017 | [9] -0.056

SEC31A (UniProt O94979)
inactive: erlotinib 0.049 | [1] 0.023 | [2] 0.006 | [3] -0.025 | [4] 0.094 | [5] 0.016 | [6] -0.045 | [7] 0.023 | [8] -0.06 | [9] -0.025

SEPTIN5 (UniProt G3XAH0)
inactive: erlotinib 0.009 | [1] -0.251 | [2] 0.146 | [3] 0.076 | [4] -0.022 | [5] -0.035 | [6] 0.014 | [7] -0.24 | [8] 0.009 | [9] 0.049

RDH13 (UniProt Q8NBN7)
inactive: erlotinib 0.019 | [1] -0.004 | [2] 0.082 | [3] 0.01 | [4] 0.127 | [5] -0.024 | [6] 0.005 | [7] 0.007 | [8] 0.05 | [9] 0.007

RSF1 (UniProt Q96T23)
inactive: erlotinib 0.034 | [1] 0.152 | [2] 0.031 | [3] 0.126 | [4] 0.039 | [5] 0.012 | [6] 0.089 | [7] -0.057 | [8] 0.01 | [9] 0.006

RPS19 (UniProt P39019)
inactive: erlotinib -0.141 | [1] -0.102 | [2] -0.274 | [3] 0.057 | [4] -0.082 | [5] -0.044 | [6] -0.026 | [7] -0.015 | [8] 0.094 | [9] -0.145

SDCBP (UniProt O00560)
inactive: erlotinib -0.048 | [1] -0.1 | [2] -0.058 | [3] 0.047 | [4] -0.036 | [5] -0.008 | [6] 0.034 | [7] 0.002 | [8] -0.021 | [9] -0.045

RPL38 (UniProt P63173)
inactive: erlotinib 0.024 | [1] -0.05 | [2] -0.148 | [3] 0.026 | [4] -0.102 | [5] -0.025 | [6] -0.027 | [7] 0.026 | [8] 0.033 | [9] -0.106

SEC23IP (UniProt Q9Y6Y8)
Chain of UniProt Q9Y6Y8 (Q9Y6Y8 whole entry, looked up): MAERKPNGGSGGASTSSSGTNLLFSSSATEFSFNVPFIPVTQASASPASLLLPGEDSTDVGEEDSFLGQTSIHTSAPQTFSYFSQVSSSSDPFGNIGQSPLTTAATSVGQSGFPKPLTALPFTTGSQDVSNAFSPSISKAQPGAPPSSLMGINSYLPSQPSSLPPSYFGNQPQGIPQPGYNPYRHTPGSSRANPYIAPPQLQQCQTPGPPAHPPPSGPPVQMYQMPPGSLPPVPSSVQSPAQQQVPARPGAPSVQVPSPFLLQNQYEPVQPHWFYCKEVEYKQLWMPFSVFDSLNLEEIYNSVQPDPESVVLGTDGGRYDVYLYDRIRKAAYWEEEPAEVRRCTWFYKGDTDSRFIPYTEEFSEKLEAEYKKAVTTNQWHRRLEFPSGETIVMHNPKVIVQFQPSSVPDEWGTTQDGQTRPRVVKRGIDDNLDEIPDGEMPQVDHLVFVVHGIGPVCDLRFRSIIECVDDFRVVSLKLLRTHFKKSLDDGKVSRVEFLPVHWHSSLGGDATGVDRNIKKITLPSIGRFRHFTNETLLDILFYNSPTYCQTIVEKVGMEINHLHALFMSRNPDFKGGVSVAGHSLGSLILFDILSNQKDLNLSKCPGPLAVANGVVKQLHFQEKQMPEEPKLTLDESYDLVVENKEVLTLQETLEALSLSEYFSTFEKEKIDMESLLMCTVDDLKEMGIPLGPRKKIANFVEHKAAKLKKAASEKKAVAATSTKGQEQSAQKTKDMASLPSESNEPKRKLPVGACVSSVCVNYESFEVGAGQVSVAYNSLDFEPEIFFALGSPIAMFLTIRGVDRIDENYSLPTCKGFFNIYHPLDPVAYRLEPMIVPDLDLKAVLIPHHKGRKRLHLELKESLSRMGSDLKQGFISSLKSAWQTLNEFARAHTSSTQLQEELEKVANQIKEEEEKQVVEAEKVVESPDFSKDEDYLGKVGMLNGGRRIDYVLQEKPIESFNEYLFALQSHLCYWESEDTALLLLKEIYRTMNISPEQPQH
inactive: erlotinib 0.03 | [1] 0.022 | [2] -0.013 | [3] -0.037 | [4] 0.028 | [5] 0.229 | [6] -0.023 | [7] -0.027 | [8] -0.008 | [9] -0.061

SCG3 (UniProt Q8WXD2)
inactive: erlotinib -0.076 | [1] 0.141 | [2] 0.023 | [3] 0.088 | [4] 0.09 | [5] -0.015 | [6] 0.103 | [7] -0.094 | [8] -0.05 | [9] 0.036

RPS9 (UniProt P46781)
inactive: erlotinib -0.099 | [1] -0.05 | [2] -0.384 | [3] 0.024 | [4] -0.069 | [5] -0.011 | [6] 0.047 | [7] 0.002 | [8] 0.102 | [9] -0.172

RPA3 (UniProt P35244)
Chain of UniProt P35244 (P35244 whole entry, looked up): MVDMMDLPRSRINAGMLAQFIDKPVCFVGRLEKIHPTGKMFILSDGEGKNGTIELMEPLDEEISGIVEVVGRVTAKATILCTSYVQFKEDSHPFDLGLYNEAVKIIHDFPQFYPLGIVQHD
inactive: erlotinib -0.007 | [1] 0.156 | [2] 0.084 | [3] 0.008 | [4] -0.058 | [5] -0.007 | [6] 0.115 | [7] 0.032 | [8] -0.128 | [9] -0.027

SAMSN1 isoform 3 (UniProt Q9NSI8)
Chain of UniProt Q9NSI8 (Q9NSI8 whole entry, looked up): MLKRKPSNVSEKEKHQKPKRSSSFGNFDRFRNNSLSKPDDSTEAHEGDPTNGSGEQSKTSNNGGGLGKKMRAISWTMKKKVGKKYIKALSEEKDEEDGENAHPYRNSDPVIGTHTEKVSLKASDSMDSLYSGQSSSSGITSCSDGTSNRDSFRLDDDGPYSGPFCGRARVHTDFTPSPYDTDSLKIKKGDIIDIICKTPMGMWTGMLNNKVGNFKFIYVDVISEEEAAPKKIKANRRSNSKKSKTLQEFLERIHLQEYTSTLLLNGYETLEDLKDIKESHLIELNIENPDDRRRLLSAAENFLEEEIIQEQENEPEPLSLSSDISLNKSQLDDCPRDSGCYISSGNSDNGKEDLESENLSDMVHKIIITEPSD
inactive: erlotinib 0.027 | [1] 0.012 | [2] -0.006 | [3] 0.001 | [4] 0.037 | [5] 0.021 | [6] -0.009 | [7] -0.022 | [8] 0.007 | [9] -0.114

RRP9 (UniProt O43818)
inactive: erlotinib 0.018 | [1] -0.04 | [2] -0.099 | [3] -0.004 | [4] -0.042 | [5] 0.03 | [6] -0.114 | [7] -0.085 | [8] -0.081 | [9] -0.016

RAB8B (UniProt Q92930)
Chain of UniProt Q92930 (Q92930 whole entry, looked up): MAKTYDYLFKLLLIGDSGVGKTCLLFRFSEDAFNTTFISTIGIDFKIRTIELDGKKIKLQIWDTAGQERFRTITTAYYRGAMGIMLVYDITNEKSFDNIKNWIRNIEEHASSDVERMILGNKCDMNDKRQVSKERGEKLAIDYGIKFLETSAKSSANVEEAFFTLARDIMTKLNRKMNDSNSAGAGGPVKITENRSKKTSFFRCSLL
inactive: erlotinib 0.258 | [1] 0.085 | [3] 0.028 | [4] -0.02 | [5] 0.145 | [6] 0.029 | [7] 0.012 | [8] 0.027 | [9] -0.043
active: [2] 0.332

RPS12 (UniProt P25398)
inactive: erlotinib -0.115 | [1] -0.082 | [2] -0.072 | [3] -0.001 | [4] -0.021 | [5] -0.002 | [6] 0.008 | [7] -0.02 | [8] 0.027 | [9] -0.05

RHEB (UniProt Q15382)
inactive: erlotinib 0.028 | [1] 0.042 | [2] 0.075 | [3] -0.041 | [4] 0.008 | [5] 0.008 | [6] -0.008 | [7] -0.004 | [8] -0.005 | [9] 0.041

RBM27 (UniProt Q9P2N5)
inactive: erlotinib 0.034 | [1] 0.079 | [2] 0.003 | [3] 0.022 | [4] -0.039 | [5] -0.01 | [6] -0.067 | [7] 0.022 | [8] -0.061 | [9] -0.128

RBM39 (UniProt Q14498)
Chain of UniProt Q14498 (Q14498 whole entry, looked up): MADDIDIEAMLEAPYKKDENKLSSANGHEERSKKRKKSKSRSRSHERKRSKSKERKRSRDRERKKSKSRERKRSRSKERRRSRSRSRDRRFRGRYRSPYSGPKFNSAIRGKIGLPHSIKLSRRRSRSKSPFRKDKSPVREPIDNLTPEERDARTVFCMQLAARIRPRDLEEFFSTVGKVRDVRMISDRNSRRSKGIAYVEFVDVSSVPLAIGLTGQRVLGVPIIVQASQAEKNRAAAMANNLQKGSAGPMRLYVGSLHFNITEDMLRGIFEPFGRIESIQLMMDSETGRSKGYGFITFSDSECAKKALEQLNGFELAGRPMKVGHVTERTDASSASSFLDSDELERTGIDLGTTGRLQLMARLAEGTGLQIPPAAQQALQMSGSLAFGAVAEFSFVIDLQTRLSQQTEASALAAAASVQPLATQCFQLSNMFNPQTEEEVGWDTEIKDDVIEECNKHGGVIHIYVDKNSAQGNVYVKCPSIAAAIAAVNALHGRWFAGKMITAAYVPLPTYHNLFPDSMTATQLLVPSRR
inactive: erlotinib 0.087 | [1] 0.074 | [2] 0.013 | [3] -0.028 | [4] -0.021 | [5] -0.052 | [6] -0.022 | [7] -0.168 | [8] -0.071 | [9] -0.232

RNF220 (UniProt Q5VTB9)
Chain of UniProt Q5VTB9 (Q5VTB9 whole entry, looked up): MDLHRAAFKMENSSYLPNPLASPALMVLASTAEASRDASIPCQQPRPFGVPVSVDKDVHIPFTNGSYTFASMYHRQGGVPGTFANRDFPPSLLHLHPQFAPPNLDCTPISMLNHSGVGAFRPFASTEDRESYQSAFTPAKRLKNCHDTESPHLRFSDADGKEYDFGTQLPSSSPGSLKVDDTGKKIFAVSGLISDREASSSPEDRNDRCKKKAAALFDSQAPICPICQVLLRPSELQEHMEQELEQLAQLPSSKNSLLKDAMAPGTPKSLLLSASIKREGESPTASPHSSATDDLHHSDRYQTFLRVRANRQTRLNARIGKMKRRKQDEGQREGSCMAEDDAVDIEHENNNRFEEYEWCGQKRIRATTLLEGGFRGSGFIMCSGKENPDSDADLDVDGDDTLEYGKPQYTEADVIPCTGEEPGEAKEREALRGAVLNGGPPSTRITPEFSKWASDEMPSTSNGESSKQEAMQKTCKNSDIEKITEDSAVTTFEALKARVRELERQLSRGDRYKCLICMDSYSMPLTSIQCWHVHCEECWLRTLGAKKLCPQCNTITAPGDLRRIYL
inactive: erlotinib 0.017 | [1] 0.034 | [2] 0.017 | [3] 0.011 | [4] 0.034 | [5] 0.03 | [6] 0.026 | [7] 0.011 | [8] -0.008 | [9] -0.022

RPS16 (UniProt P62249)
inactive: erlotinib -0.166 | [1] -0.108 | [2] -0.258 | [3] 0.049 | [4] -0.075 | [5] -0.043 | [6] -0.049 | [7] 0.002 | [8] 0.025 | [9] -0.2

SIDT2 isoform 2 (UniProt Q8NBJ9)
Chain of UniProt Q8NBJ9 (Q8NBJ9 whole entry, looked up): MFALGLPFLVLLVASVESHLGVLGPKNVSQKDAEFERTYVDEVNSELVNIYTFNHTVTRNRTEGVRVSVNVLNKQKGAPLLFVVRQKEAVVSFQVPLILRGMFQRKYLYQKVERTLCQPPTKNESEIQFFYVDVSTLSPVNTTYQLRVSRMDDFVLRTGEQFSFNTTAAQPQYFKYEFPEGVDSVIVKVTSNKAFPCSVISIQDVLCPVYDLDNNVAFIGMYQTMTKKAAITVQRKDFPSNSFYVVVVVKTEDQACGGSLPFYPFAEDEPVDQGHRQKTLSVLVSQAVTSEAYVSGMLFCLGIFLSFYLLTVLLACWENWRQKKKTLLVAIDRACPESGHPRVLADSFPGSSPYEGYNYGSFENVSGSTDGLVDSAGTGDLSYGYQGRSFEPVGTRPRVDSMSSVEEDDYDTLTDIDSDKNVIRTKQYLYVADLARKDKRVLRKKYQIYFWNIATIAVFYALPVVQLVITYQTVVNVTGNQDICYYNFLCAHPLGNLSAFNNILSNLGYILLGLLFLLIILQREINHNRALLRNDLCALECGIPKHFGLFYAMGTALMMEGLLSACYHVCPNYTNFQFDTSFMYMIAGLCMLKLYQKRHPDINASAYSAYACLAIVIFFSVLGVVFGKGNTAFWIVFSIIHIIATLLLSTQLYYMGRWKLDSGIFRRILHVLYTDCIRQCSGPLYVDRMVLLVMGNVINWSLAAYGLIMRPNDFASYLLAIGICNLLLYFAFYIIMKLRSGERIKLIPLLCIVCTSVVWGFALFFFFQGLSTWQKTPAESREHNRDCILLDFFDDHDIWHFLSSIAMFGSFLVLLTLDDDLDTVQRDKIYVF
inactive: erlotinib 0.007 | [1] 0.026 | [2] -0.027 | [3] 0.004 | [4] 0.042 | [5] 0.087 | [6] -0.053 | [7] 0.038 | [8] 0.002 | [9] 0.053

RSRC1 (UniProt Q96IZ7)
inactive: erlotinib 0 | [1] 0.135 | [2] -0.148 | [3] 0.071 | [4] -0.033 | [5] -0.057 | [6] -0.026 | [7] -0.073 | [8] 0.016 | [9] -0.1

RALA (UniProt P11233)
Chain of UniProt P11233 (P11233 whole entry, looked up): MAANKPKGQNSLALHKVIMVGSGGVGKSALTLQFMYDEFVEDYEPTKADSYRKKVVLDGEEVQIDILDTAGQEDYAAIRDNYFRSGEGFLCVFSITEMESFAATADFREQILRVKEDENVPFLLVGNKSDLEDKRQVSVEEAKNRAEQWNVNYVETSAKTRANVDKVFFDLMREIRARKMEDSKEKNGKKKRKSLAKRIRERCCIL
inactive: erlotinib 0.087 | [1] -0.005 | [2] 0.033 | [3] -0.05 | [4] 0.005 | [5] 0.056 | [6] -0.076 | [7] -0.045 | [8] -0.066 | [9] 0.104

RNPEP (UniProt Q9H4A4)
Chain of UniProt Q9H4A4 (Q9H4A4 whole entry, looked up): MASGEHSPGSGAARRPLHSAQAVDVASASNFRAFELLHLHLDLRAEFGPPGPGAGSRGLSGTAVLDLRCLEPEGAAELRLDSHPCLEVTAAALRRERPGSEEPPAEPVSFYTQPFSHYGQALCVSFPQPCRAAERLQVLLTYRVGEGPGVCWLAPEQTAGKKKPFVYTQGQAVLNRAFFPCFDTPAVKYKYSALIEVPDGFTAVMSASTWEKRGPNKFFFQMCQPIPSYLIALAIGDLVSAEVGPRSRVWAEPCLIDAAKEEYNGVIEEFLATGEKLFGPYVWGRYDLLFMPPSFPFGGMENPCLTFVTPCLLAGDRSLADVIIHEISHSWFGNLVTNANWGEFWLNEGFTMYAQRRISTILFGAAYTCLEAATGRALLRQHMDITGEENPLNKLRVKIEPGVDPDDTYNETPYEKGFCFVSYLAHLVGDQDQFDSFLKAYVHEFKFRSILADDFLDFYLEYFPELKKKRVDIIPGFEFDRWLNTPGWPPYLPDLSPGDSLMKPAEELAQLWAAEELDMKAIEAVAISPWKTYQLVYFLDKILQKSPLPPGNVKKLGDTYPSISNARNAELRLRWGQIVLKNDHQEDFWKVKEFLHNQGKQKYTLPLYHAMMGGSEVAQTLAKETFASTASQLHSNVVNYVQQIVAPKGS
inactive: erlotinib 0.053 | [1] 0.053 | [2] 0.053 | [3] 0.007 | [4] 0.009 | [5] 0.019 | [6] 0.036 | [7] -0.008 | [8] -0.004 | [9] -0.016

RSPRY1 (UniProt Q96DX4)
inactive: erlotinib 0.028 | [1] 0.079 | [2] 0.016 | [3] 0.041 | [4] 0.017 | [5] -0.042 | [6] -0.006 | [7] -0.026 | [8] -0.014 | [9] 0.033

SCAMP2 (UniProt H3BUB6)
inactive: erlotinib 0.182 | [1] -0.331 | [2] -0.143 | [3] 0.039 | [4] 0.372 | [5] -0.163 | [6] -0.281 | [7] -0.143 | [8] 0.218 | [9] -0.003

RBIS (UniProt Q8N0T1)
inactive: erlotinib -0.051 | [1] 0.015 | [2] -0.038 | [3] 0.044 | [4] 0.007 | [5] 0.031 | [6] -0.121 | [7] -0.083 | [8] 0.037 | [9] -0.093
